Compound activity (PubChem)
Sampled rows, rich in hits. Any-hit rate of the full collection: about 9.7%.
WNV protease inh – WNV NS2B-NS3 proteinase inhibition | z-score (no concentration beside the values) | AID 577 | WNV NS2B-NS3 protease, fluorogenic substrate Ex360/Em465; active compounds read low | 0.18% of 65,000 active; in the data active means z-score below about -3
A340 absorber – absorbance at 340 nm. compound absorbance at 340 nm, fold over control. fold change at 10 µM. 65,000 tested, under 10 active. AID 708;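 active means at 10 µM dose, initial 340 nm absorbance at least 2 fold that of control wells; inactive means change under 2 fold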;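 further: initial absorbance extrapolated from kinetic A340 decline of NADH oxidation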
Fluor 339 460 – intrinsic fluorescence of library compounds, ex339/em460 – biochemical, MLSMR library, data from DPM-DC assay, artefact control, profiling panel; fluorescence fold increase at 10 µM; 5.5% of 65,000 active; AID 709; compound autofluorescence, ex339/em460 nm, NADH buffer; active compounds read high; 1 = no-compound wells, NADH background;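 active means at 10 µM, mean starting fluorescence two-fold or more over control wells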;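 further: signal is the first read of a kinetic run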
BAP1 inh – human BAP1 deubiquitinase inhibition; Q92560; recombinant BAP1, Ub-AMC hydrolysis fluorescence kinetic; active compounds read low; calls only at 20 µM; 0.48% of 72,000 active; AID 436;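 active means activity remaining at or below 50% of control, provided the compound also passes the data quality filters; inactive means the rest, including low values that fail the filters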;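 further: 100% = DMSO wells rate and 0% = substrate alone blank rate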
Target sequence (Q92560 whole entry, looked up): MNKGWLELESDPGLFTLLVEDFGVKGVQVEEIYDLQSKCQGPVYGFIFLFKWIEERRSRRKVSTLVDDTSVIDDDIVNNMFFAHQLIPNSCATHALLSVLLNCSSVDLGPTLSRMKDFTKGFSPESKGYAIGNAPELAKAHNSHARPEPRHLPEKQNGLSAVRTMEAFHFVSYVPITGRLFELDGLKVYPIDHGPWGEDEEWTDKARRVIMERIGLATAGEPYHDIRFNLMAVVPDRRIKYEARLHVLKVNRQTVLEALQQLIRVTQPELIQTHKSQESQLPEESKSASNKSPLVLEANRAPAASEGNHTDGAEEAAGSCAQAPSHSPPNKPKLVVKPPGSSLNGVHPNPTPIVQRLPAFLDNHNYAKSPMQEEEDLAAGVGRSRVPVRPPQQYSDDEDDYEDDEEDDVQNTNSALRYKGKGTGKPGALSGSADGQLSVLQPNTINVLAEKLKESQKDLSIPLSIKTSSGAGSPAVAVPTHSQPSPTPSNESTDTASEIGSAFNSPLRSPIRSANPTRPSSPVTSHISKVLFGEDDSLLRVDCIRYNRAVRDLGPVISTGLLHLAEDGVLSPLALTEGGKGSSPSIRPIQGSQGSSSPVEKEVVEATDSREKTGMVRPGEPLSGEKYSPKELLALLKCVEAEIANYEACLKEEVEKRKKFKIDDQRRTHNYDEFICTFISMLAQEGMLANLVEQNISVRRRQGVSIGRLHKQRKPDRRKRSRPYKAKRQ
M1 antag – antagonists of rat M1 muscarinic receptor | P08482 | CHO-M1 cells, Fluo-4 calcium, ACh EC80 antagonist mode; active compounds read low | B-score at 10 µM | 3.4% of 64,000 active;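 active means calcium fluorescence response, raw or row-and-column corrected B-score, differing from the plate sample mean either way at a set confidence level, mostly lower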
M1 ag – M1 muscarinic receptor agonism. 3% of 64,000 active. AID 626. CHO-M1 cells, Fluo-4 calcium fluorescence, agonist mode; active compounds read high. B-score at 10 µM;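 active means fluorescence rise, raw or as B-score row- and column-corrected plate score, outside the 99.7% band of its plate's samples, either direction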
An asterisk follows results filed as active; i = inactive; . = no result given; + = active, no number.

SMILES	WNV protease inh	A340 absorber	Fluor 339 460	BAP1 inh	M1 antag	M1 ag
O=C(Nc1nc(-c2ccccc2)c(-c2ccccc2)s1)c1ccc(S(=O)(=O)N2CCOCC2)cc1	.	.	.	i	.	.
Cc1cc(=O)oc2cc(OCc3nnc(-c4ccccc4Br)o3)ccc12	1.8	1	4.5*	.	0.79	0.19
CCN(CC)CCOc1cc2c(nn1)Oc1ccccc1N2C	0.8	1.1	3.8*	.	-1	1.1
CSc1nc2ccc3nc(NC(=O)c4cccs4)sc3c2s1	0.44	1.1	4.5*	.	0.41	-0.7
COc1ccc(-c2cn3ccccc3n2)cc1OC	-0.79	1	4*	i	0.0029	-0.14
CCOC(=O)c1c(-c2ccccc2)oc2c1cc(OC(=O)c1ccc(S(=O)(=O)N3CCOCC3)cc1)c1ccccc12	.	.	.	i	.	.
CCC(C)NC(=O)c1c(N)n(/N=C/c2cccnc2)c2nc3ccccc3nc12 (stereo not given)	0.71	1.1	3.1*	i	-0.19	-0.72
CC(C)CNC(=O)c1c(N)n(/N=C/c2cccnc2)c2nc3ccccc3nc12	0.65	1	2.3*	i	-0.45	0.091
COc1ccc(C(=O)N(Cc2ccco2)C(C(=O)NC2CCCC2)c2ccc(O)cc2)cc1OC (stereo not given)	-0.34	1	1	i	-1.3	2.6*
O=C(c1cccn2c(=O)c3ccc(Cl)cc3nc12)N1CCN(Cc2ccc3c(c2)OCO3)CC1	1.2	1.1	4.9*	.	-1.1	3.6
CCc1noc(C)c1C(=O)NCCc1ccc(OC)c(OC)c1	-0.75	1	1	i	-0.038	0.67
CN(C)CCCNc1oc(-c2cccc(Cl)c2)nc1C#N	0.54	1	3.9*	.	-0.18	-1.1
CCc1ccccc1NC(=O)c1cnn2c1NC(c1cc(OC)c(OC)c(OC)c1)CC2C(F)(F)F (stereo not given)	.	.	.	i	.	.
Cc1c(NC(=O)c2ccc(OCc3ccccc3)cc2)cccc1-c1nc2ncccc2o1	.	.	.	i	.	.
O=C(Nc1cccc2c1C(=O)NC2=O)c1ccc(S(=O)(=O)N2CCCC2)cc1	-0.73	1	2.3*	i	-1.6	0.32
CCCCCCCC/C=C\CCCCCCCC(=O)NCCc1ccc(O)c(O)c1	.	.	.	+	.	.
CCn1c(C(=O)OC)cc2c1ccn2-c1ccc(F)cc1	0.15	1	1.1	i	-0.00049	-0.54
O=C(Nc1cnn(Cc2ccccc2)c1)c1cc2nc(-c3ccco3)cc(C(F)(F)F)n2n1	0.75	1.1	3.3*	i	0.52	1.3
COc1ccc2cc3cc(C(=O)NCCc4ccc(OC)c(OC)c4)oc3nc2c1	0.65	1.1	4.6*	i	-0.012	2.7
CCOC(=O)c1c(C)oc2c1c1c(c3ccccc32)OCN(Cc2cccnc2)C1	-0.04	1	1.1	i	0.8	-0.14
CC1=CN2C(=O)CC(=O)N=C2C=C1	.	.	.	i	.	.
CCc1ccc(NC(=O)c2cccnc2)cc1	0.44	0.98	1	i	-0.68	-0.63
Cc1ccc(-c2cc(-c3ccccc3Cl)c(C#N)c(N)n2)o1	-0.53	1.1	2.3*	i	0.34	0.22
COc1ccc(S(=O)(=O)n2nc(OC(=O)c3ccccc3Br)cc2N)cc1	-4.2*	1	1.1	i	0.33	0.16
COc1ccc2cc3cc(C(=O)NCCCN4CCOCC4)oc3nc2c1	2.6	1.1	5.1*	i	-0.86	0.00034
SMILES	WNV protease inh	A340 absorber	Fluor 339 460	BAP1 inh	M1 antag	M1 ag
CCOC(=O)c1c(NC(=O)c2ccc(S(=O)(=O)N3CCc4ccccc4C3)cc2)sc2c1CCCCC2	.	.	.	i	.	.
CCOc1ccc(S(=O)(=O)N(C)c2ccc(OCC(=O)Nc3ccc4[nH]c(=O)[nH]c4c3)cc2)cc1	1.2	1	1.1	.	.	.
Cc1cc(=O)oc2n[nH]c(-c3ccccc3)c12	0.92	0.98	2	.	-0.48	-0.59
CCN(C=Nc1sc2c(c1C#N)CC(C)(C)NC2(C)C)CC	.	.	.	i	.	.
c1ccc(CC2CCN(c3nc4ccccc4n4nnnc34)CC2)cc1	-0.41	1.1	2.6*	i	0.017	-1.6
COc1cc(-c2cc(C(F)(F)F)n3ncc(C(=O)N4CCN(Cc5ccccc5)CC4)c3n2)cc(OC)c1OC	.	.	.	i	.	.
COc1ccc(-c2ccc(CCC(=O)O)n2C(C)C)cc1	-0.32	1.1	2*	i	-0.89	0.35
CCn1c(=O)cc(OCC(=O)Nc2ccc3c(c2)OCCO3)c2ccccc21	-1.1	0.99	1.1	i	-0.11	0.14
CC1(C)Cc2c(sc3c2C2=NCCN2C=N3)CO1	0.09	1	1.2	i	-0.44	-1.2
COc1ccc(-c2nn(C)c3sc(C(=O)NCc4ccco4)cc23)cc1OC	-0.9	1	3.1*	.	-0.69	-0.21
COC(=O)Nc1ccc(S(=O)(=O)N2CCCCCC2)cc1	0.83	0.99	1	i	0.047	-0.018
CCOC(=O)c1cnn2c(C(F)(F)F)c3c(nc12)-c1ccccc1CC3	.	.	.	i	.	.
Cn1nc(-c2ccc(Cl)cc2)c2cc(C(=O)NCC3CCCO3)sc21 (stereo not given)	-0.33	1.1	2.1*	i	-0.19	0.42
CCN(CC)CCCN1C(=O)C(=O)/C(=C(/O)c2ccc3c(c2)OCCO3)C1c1ccc(C)o1 (stereo not given)	0.68	1.1	1	+	-0.28	-1
N#CC1=C(N)C(C#N)(C#N)C(c2ccc[nH]2)C2CCCC=C12 (stereo not given)	-1.2	0.96	1.2	i	-0.065	1.8
CCCCn1c2nc3ccccc3nc2c2c(=O)n(CCC)cnc21	1.2	1.1	3.9*	.	-0.17	-0.026
COc1ccc(C2C3=C(CCCC3=O)Nc3nc4ccccc4n32)c(OC)c1OC (stereo not given)	0.94	1.1	5.1*	.	0.094	1.4
N#Cc1nc(-c2ccc(OCc3ccccc3)cc2)oc1NCCCn1ccnc1	-1.5	1	4*	i	-0.025	0.57
CCOC(=O)C1CCN(S(=O)(=O)c2cccc(-c3cn4cccnc4n3)c2)CC1	1.8	1.1	2.1*	.	0.17	-1.8
N#Cc1nc(-c2cccs2)oc1NCCc1ccccc1	1.6	0.99	2.5*	i	-0.3	0.044
CN1CCN(c2nc3ccccc3nc2C(C#N)C(=O)OC2CCCCC2)CC1 (stereo not given)	-0.59	1	1.2	i	-0.94	-0.51
COc1ccc(C(c2nnnn2C2CCCC2)N2CCC(C)CC2)cc1 (stereo not given)	-0.94	1	1.1	i	-0.12	-0.77
FC(F)(F)c1cc(C=Cc2ccccc2)no1	.	.	.	i	.	.
CC(=O)OCC1OC(n2ccc(=O)[nH]c2=O)C(O)C1O (stereo not given)	0.33	1.1	1	i	-0.2	0.15
COc1ccc(-c2cc(C(F)F)n3ncc(C(=O)NCC4CCCO4)c3n2)cc1 (stereo not given)	-1	1	3*	i	-0.26	0.48
COc1cccc(Cn2c(N)c(C#N)c3nc4ccccc4nc32)c1OC	-0.17	1	3.4*	i	0.029	-0.92
Cc1ccc(C2CC(=O)CC(c3ccccc3)S2)cc1 (stereo not given)	.	.	.	i	.	.
COc1cccc(C2CC(C(F)(F)F)n3ncc(C(=O)O)c3N2)c1 (stereo not given)	-0.06	1.1	1.2	i	-0.55	-0.25
